These results are taken from paper PMC7862700, “An all-to-all approach to the identification of sequence-specific readers for epigenetic DNA modifications on cytosine”.

What all share (assay): DAPPL (digital affinity profiling via proximity ligation, sequencing); 10 mM Tris-HCl pH 7.5, 50 mM NaCl, 1 mM DTT, 4% glycerol, room temperature, 30 min; GST-TFs on glutathione beads, 16-mer random dsDNA library, 0.1% formaldehyde crosslink after washing; high values mean tight binding
For test [1], the target named is T1, FLI1 (Homo sapiens, UniProt Q01543 1-452).
T1 sequence: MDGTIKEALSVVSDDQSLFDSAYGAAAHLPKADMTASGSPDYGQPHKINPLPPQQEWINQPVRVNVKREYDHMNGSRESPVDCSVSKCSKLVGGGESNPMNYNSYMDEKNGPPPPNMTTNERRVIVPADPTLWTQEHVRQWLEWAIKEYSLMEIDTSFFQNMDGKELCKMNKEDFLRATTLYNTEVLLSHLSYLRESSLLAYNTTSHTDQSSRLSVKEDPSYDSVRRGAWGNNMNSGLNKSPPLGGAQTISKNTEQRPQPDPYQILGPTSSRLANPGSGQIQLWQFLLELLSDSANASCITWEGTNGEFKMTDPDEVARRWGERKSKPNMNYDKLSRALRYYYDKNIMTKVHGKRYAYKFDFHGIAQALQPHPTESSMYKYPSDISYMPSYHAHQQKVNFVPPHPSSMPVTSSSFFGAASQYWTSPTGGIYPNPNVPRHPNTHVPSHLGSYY
The settings on record: protein: recombinant; tags: N-terminal GST; dsDNA, one strand shown. In short, it runs like this:
(§1)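 Sequencing on an Illumina NextSeq500 followed washing, crosslinking with 0.1% formaldehyde, proximity ligation (BsaI/T4 ligase, 1 h, 37 °C) and PCR amplification of pools that had been incubated for 30 min at room temperature with 200 nmole of a random double-stranded 16-mer DNA library in Tris/NaCl/DTT/glycerol buffer. Each pool held DNA-barcoded human transcription factors, expressed in yeast as GST fusions and captured on glutathione beads, plus a tag-only sample. Binding signal is a hexamer's read frequency for a factor divided by its frequency in the tag-only sample.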

For test [2], the target named is T2, ELK1 (Homo sapiens, UniProt P19419 1-428).
T2 sequence: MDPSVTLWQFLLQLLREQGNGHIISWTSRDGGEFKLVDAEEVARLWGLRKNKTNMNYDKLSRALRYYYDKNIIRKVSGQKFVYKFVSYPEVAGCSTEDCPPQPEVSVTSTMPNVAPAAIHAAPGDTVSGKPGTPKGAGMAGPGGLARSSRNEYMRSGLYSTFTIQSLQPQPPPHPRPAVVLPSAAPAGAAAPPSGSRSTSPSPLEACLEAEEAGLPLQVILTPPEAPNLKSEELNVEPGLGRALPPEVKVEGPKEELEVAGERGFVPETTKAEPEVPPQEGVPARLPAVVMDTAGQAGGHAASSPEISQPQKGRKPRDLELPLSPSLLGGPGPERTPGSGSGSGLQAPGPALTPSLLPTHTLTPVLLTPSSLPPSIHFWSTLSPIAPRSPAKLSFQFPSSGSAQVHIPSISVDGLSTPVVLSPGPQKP
To be noted: protein: recombinant; tags: N-terminal GST; dsDNA, one strand shown. In short, it runs like this:
as §1

Test [3] has as its target T3, GABPA (Homo sapiens, UniProt Q06546 1-454).
T3 sequence: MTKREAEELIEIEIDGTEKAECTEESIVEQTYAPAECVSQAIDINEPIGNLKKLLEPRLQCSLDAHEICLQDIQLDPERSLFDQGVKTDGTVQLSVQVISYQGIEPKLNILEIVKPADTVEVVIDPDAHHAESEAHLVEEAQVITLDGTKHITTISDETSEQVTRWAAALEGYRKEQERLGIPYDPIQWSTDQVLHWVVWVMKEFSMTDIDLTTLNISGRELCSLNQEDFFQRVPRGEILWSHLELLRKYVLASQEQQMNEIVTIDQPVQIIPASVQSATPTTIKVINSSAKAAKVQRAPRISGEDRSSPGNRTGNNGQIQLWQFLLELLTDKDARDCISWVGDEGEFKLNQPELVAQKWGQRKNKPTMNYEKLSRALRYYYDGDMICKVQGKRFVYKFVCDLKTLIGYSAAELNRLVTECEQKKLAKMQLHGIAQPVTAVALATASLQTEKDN
The settings on record: protein: recombinant; tags: N-terminal GST; dsDNA, one strand shown. The procedure, abridged: as §1

The target in test [4] is T4, ERG (Homo sapiens, UniProt P11308 1-479).
T4 sequence: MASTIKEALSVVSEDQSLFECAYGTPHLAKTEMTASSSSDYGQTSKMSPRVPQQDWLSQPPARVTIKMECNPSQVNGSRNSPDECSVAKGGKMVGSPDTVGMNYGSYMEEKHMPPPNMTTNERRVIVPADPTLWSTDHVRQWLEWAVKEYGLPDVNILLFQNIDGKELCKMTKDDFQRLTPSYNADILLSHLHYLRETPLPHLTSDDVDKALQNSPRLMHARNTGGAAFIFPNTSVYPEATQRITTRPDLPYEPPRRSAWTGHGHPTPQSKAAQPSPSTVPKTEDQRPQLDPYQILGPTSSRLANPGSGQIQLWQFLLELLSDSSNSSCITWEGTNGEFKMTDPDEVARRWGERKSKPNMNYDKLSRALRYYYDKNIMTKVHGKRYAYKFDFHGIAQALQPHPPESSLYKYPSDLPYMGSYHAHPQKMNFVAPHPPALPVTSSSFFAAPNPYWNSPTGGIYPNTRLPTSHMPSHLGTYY
To be noted: protein: recombinant; tags: N-terminal GST; dsDNA, one strand shown. In short, it runs like this: as §1

Test [5] has as its target ELF1 (Homo sapiens, UniProt P32519 1-619). The settings on record: protein: recombinant; tags: N-terminal GST; dsDNA, one strand shown. The procedure, abridged: as §1
In test [6] the target is T5, EHF (Homo sapiens, UniProt Q9NZC4 1-300).
T5 sequence: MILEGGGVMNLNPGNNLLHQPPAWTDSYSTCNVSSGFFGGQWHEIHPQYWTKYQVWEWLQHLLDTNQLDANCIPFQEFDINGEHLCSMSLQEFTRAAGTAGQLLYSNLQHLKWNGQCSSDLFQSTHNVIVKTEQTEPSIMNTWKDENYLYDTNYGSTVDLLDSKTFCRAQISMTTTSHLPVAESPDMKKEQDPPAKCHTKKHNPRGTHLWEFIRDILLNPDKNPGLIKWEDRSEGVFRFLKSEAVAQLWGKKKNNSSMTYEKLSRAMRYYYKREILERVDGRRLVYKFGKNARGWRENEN
To be noted: protein: recombinant; tags: N-terminal GST; dsDNA, one strand shown. In short, it runs like this:
as §1

The target in test [7] is SPI1 (Homo sapiens, UniProt P17947 1-270). The settings on record: protein: recombinant; tags: N-terminal GST; dsDNA, one strand shown. The procedure, abridged:
as §1

In test [8] the target is SPIB (Homo sapiens, UniProt Q01892 1-262). The settings on record: protein: recombinant; tags: N-terminal GST; dsDNA, one strand shown. The procedure, abridged:
as §1

The target in test [9] is T6, ELK3 (Homo sapiens, UniProt P41970 1-407).
T6 sequence: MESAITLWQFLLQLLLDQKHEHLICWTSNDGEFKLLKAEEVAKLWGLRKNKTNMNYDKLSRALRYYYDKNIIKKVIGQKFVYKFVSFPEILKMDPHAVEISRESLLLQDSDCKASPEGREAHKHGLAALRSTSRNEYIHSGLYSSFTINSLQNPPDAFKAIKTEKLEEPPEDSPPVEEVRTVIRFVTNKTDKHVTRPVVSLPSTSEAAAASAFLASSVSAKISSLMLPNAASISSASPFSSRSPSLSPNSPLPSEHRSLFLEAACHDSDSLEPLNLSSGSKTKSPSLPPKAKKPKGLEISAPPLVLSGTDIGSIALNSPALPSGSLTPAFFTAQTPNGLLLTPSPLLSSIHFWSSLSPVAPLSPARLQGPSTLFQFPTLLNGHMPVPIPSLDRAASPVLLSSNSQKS
The settings on record: protein: recombinant; tags: N-terminal GST; dsDNA, one strand shown. The procedure, abridged:
as §1

Test [10] deals with T7, FEV (Homo sapiens, UniProt Q99581 1-238).
T7 sequence: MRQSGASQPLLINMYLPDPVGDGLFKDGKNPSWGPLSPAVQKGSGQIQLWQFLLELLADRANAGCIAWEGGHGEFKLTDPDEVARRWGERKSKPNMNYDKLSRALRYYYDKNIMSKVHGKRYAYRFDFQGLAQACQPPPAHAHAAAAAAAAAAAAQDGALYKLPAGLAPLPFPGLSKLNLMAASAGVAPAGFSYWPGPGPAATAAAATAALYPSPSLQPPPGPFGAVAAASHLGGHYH
The settings on record: protein: recombinant; tags: N-terminal GST; dsDNA, one strand shown. In short, it runs like this:
as §1

Test [11] addresses ETV5 (Homo sapiens, UniProt P41161 1-510). The settings on record: protein: recombinant; tags: N-terminal GST; dsDNA, one strand shown. In short, it runs like this:
as §1

Test [12] has as its target HSF1 (Homo sapiens, UniProt Q00613 1-529). The settings on record: protein: recombinant; tags: N-terminal GST; chain copies: 3; dsDNA, one strand shown. In short, it runs like this: as §1
For test [13], the target named is T8, SPIC (Homo sapiens, UniProt Q8N5J4 1-248).
T8 sequence: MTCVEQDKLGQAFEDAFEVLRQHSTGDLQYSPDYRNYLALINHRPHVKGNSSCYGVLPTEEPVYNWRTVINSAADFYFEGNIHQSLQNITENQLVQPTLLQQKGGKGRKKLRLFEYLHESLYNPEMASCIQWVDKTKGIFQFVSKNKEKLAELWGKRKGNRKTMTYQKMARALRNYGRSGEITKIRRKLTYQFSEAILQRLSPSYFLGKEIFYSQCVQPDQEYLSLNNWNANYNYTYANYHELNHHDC
The settings on record: protein: recombinant; tags: N-terminal GST; dsDNA, one strand shown. In short, it runs like this:
as §1

Test [14] deals with ELF4 (Homo sapiens, UniProt Q99607 1-663). To be noted: protein: recombinant; tags: N-terminal GST; dsDNA, one strand shown. In short, it runs like this: as §1
Chain of ELF4 (Q99607 whole entry): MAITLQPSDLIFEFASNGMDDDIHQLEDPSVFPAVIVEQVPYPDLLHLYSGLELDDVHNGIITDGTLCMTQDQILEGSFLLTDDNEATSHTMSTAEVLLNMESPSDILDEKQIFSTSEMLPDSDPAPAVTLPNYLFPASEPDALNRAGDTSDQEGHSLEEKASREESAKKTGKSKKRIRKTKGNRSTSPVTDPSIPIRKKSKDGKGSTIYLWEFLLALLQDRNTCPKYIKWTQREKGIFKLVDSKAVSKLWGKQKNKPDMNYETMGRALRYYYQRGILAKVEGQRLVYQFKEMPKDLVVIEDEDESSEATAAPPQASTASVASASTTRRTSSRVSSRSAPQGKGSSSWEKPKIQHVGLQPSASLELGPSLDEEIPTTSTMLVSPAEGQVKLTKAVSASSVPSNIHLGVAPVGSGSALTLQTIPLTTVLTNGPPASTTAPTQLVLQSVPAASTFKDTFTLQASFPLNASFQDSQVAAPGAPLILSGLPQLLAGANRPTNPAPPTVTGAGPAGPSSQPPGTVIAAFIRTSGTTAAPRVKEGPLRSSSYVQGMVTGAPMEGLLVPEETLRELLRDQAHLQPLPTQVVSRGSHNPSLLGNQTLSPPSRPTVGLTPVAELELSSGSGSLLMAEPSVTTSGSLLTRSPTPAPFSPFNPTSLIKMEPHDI
The target of test [15] is T9, ELK4 (Homo sapiens, UniProt P28324-2 1-405).
T9 sequence: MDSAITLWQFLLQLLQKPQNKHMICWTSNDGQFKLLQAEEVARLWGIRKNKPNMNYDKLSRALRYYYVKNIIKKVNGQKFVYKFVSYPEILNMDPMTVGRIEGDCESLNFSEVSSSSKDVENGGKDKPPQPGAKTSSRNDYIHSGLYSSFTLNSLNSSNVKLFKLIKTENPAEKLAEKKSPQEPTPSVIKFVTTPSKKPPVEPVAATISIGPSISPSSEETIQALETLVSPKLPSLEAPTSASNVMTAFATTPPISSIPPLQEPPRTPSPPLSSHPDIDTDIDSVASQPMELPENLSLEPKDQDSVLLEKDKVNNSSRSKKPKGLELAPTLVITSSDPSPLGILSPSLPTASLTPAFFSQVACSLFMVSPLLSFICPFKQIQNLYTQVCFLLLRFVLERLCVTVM
The settings on record: protein: recombinant; tags: N-terminal GST; dsDNA, one strand shown. The procedure, abridged: as §1

In test [16] the target is T10, ETV2 (Homo sapiens, UniProt O00321 1-342).
T10 sequence: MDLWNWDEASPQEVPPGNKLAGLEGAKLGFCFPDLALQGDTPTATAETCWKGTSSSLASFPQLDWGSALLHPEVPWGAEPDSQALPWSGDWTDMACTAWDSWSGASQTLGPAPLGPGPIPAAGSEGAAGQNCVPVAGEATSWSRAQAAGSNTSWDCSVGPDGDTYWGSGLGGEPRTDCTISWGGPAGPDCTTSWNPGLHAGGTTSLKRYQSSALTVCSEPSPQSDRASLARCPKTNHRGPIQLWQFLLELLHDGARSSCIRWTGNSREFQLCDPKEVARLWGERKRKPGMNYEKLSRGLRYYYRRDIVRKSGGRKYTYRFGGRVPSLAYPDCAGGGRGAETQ
The settings on record: protein: recombinant; tags: N-terminal GST; dsDNA, one strand shown. In short, it runs like this:
as §1

Test [17] has as its target T11, ELF3 (Homo sapiens, UniProt P78545 1-371).
T11 sequence: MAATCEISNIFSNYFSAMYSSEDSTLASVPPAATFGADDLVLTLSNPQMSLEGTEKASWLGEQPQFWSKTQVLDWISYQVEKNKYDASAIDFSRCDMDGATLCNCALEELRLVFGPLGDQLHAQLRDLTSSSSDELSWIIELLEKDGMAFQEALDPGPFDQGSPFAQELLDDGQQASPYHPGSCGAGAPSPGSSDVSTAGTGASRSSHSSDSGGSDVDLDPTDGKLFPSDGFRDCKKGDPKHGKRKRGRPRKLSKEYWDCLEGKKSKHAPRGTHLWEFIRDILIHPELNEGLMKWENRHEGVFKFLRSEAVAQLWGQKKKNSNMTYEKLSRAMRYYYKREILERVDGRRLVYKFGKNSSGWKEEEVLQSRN
The settings on record: protein: recombinant; tags: N-terminal GST; dsDNA, one strand shown. In short, it runs like this:
as §1

The target of test [18] is ETV1 (Homo sapiens, UniProt P50549 1-477). The settings on record: protein: recombinant; tags: N-terminal GST; dsDNA, one strand shown. The procedure, abridged: as §1
Chain of ETV1 (P50549 whole entry): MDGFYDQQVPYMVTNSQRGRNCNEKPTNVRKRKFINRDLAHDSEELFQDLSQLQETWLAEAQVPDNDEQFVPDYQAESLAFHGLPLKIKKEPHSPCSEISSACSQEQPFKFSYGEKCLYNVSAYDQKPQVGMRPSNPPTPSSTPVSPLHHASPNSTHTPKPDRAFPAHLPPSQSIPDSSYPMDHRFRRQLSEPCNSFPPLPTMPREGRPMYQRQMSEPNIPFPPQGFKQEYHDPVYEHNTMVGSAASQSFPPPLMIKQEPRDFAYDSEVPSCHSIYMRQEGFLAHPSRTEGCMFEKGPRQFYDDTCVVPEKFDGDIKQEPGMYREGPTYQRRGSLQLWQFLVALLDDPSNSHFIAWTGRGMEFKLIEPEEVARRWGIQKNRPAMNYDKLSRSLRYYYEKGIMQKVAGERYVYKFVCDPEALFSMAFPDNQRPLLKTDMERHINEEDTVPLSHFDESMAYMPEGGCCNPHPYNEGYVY

Chain of ELF1 (P32519 whole entry): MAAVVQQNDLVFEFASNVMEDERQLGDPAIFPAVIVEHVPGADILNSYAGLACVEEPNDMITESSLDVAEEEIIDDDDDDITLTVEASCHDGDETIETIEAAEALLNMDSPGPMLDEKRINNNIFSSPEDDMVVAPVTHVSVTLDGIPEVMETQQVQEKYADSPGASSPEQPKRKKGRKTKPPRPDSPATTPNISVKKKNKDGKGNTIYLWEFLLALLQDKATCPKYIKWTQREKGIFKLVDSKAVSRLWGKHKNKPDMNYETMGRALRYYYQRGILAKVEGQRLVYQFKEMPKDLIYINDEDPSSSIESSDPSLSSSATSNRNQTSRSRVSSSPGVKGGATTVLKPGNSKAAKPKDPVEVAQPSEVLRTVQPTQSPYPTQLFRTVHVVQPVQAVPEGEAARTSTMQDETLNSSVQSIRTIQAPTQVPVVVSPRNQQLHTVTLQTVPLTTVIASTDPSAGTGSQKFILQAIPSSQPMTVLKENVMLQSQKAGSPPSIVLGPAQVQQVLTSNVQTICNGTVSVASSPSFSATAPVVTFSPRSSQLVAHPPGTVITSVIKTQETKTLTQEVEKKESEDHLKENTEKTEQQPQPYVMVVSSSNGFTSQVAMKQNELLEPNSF
Chain of HSF1 (Q00613 whole entry): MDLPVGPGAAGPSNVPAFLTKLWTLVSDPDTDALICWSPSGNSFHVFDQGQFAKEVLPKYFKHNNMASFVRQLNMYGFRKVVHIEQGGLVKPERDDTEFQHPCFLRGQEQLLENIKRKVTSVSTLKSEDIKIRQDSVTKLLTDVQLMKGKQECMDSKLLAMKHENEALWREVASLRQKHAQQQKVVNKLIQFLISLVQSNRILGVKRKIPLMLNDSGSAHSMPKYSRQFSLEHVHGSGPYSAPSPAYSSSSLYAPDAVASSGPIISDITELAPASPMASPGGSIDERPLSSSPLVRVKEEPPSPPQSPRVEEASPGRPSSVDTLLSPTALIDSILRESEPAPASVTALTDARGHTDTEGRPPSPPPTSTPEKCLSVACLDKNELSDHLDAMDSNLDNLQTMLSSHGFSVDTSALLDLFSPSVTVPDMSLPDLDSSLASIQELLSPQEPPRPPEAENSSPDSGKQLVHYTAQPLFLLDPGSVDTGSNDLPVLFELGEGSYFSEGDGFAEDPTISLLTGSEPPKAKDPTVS
Chain of SPIB (Q01892 whole entry): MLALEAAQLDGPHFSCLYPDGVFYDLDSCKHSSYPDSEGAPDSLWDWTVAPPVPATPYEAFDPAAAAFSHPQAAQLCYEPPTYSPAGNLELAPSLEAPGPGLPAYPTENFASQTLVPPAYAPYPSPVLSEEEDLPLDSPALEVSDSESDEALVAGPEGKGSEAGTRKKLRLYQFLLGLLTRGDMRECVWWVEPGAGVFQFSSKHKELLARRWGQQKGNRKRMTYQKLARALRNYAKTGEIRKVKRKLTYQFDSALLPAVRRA
Chain of ETV5 (P41161 whole entry): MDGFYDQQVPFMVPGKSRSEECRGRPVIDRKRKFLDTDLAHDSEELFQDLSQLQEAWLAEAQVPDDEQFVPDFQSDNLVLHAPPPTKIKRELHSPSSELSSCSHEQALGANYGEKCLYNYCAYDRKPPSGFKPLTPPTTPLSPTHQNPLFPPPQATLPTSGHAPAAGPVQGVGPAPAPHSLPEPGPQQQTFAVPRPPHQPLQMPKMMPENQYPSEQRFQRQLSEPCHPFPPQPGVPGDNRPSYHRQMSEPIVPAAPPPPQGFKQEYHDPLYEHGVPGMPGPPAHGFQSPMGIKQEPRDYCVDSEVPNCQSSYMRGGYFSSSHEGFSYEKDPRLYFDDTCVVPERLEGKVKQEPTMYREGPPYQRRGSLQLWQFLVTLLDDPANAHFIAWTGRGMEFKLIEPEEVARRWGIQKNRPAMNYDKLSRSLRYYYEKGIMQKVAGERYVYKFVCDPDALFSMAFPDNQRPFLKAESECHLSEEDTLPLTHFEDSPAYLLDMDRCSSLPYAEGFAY

AAACTG: the binding signal was 1.09 fold enrichment (6-mer frequency, TF over GST control) in [1]; 1.11 fold enrichment (6-mer frequency, TF over GST control) in [2]; 1.17 fold enrichment (6-mer frequency, TF over GST control) in test [3]; 1.01 fold enrichment (6-mer frequency, TF over GST control) in [4]; 1.09 fold enrichment (6-mer frequency, TF over GST control) in test [5]; 1.06 fold enrichment (6-mer frequency, TF over GST control) in test [6]. The binding signal is 1.12 fold enrichment (6-mer frequency, TF over GST control) in test [7]; 1.1 fold enrichment (6-mer frequency, TF over GST control) in test [8]; 1.32 fold enrichment (6-mer frequency, TF over GST control) in test [9]; 1.06 fold enrichment (6-mer frequency, TF over GST control) in [10]; 1.09 fold enrichment (6-mer frequency, TF over GST control) in [11]; 1.01 fold enrichment (6-mer frequency, TF over GST control) in test [12]. Further, the binding signal is 1.07 fold enrichment (6-mer frequency, TF over GST control) in test [13]; 1.1 fold enrichment (6-mer frequency, TF over GST control) in test [14]; 1.06 fold enrichment (6-mer frequency, TF over GST control) in [15]; 1.09 fold enrichment (6-mer frequency, TF over GST control) in test [16]; 1.01 fold enrichment (6-mer frequency, TF over GST control) in test [17]; 1.13 fold enrichment (6-mer frequency, TF over GST control) in test [18].
